This is an account of results in ChEMBL document CHEMBL1961873, “Compounds: GSK PKIS; Assays: Nanosyn kinase panel” (2012).

The structures appear in SMILES notation.

Assay [1] has as its target Mitogen-activated protein kinase 3 (Homo sapiens) (UniProt P27361). To be noted: at 1 µM.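 Note: values are mean percent inhibition of MAPK3.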
Assay [2] addresses SRSF protein kinase 3 (Homo sapiens) (UniProt Q9UPE1). To be noted: at 0.1 µM.
Assay [3] has the same target. The conditions noted are these: at 1 µM.
The target in assay [4] is Mitogen-activated protein kinase 14 (Homo sapiens) (UniProt Q16539). To be noted: at 0.1 µM.
Sequence of Mitogen-activated protein kinase 14 (Homo sapiens) (Q16539 whole entry): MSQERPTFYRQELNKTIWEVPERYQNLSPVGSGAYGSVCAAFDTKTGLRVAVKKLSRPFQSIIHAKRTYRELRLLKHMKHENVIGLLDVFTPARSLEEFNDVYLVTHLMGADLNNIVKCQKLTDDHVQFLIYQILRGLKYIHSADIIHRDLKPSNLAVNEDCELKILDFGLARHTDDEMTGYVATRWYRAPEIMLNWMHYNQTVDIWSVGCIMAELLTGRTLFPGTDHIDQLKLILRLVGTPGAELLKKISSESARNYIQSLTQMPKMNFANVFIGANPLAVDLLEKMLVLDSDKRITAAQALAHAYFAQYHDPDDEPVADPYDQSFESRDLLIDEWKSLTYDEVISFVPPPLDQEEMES
Assay [5] shares this target. The conditions noted are these: at 1 µM.
Assay [6] concerns the target Mitogen-activated protein kinase 11 (Homo sapiens) (UniProt Q15759). The conditions noted are these: at 0.1 µM.
Assay [7] has the same target. To be noted: at 1 µM.
For assay [8], the target named is T1, Mitogen-activated protein kinase 13 (Homo sapiens) (UniProt O15264).
T1 sequence (whole entry): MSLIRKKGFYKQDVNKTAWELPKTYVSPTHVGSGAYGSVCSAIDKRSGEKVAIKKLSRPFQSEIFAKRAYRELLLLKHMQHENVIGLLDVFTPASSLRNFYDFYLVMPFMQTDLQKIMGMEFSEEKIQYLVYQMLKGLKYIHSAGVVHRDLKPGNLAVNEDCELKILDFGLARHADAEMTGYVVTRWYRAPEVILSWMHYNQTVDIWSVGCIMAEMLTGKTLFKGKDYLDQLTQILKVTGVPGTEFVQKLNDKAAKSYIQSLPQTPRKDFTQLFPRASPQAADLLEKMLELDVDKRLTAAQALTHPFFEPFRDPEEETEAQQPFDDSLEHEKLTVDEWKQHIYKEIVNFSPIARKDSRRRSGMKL
To be noted: at 0.1 µM.

Assay [9] concerns the target T1, Mitogen-activated protein kinase 13 (Homo sapiens). To be noted: at 1 µM.
The target of assay [10] is T2, Mitogen-activated protein kinase 12 (Homo sapiens) (UniProt P53778).
T2 sequence (whole entry): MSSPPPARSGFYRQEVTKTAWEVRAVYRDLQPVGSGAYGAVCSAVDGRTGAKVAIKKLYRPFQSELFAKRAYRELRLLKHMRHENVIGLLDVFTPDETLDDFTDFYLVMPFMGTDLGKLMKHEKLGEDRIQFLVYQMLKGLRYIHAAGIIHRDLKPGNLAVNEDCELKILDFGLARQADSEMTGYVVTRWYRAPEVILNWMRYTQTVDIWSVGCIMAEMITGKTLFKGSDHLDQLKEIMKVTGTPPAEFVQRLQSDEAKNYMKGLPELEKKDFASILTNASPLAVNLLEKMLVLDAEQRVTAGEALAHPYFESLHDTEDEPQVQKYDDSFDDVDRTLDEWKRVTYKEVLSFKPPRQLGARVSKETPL
The conditions noted are these: at 0.1 µM.

Assay [11] has as its target T2, Mitogen-activated protein kinase 12 (Homo sapiens). The conditions noted are these: at 1 µM.
In assay [12] the target is SRSF protein kinase 1 (Homo sapiens) (UniProt Q96SB4). The conditions noted are these: at 0.1 µM.
Sequence of SRSF protein kinase 1 (Homo sapiens) (Q96SB4 whole entry): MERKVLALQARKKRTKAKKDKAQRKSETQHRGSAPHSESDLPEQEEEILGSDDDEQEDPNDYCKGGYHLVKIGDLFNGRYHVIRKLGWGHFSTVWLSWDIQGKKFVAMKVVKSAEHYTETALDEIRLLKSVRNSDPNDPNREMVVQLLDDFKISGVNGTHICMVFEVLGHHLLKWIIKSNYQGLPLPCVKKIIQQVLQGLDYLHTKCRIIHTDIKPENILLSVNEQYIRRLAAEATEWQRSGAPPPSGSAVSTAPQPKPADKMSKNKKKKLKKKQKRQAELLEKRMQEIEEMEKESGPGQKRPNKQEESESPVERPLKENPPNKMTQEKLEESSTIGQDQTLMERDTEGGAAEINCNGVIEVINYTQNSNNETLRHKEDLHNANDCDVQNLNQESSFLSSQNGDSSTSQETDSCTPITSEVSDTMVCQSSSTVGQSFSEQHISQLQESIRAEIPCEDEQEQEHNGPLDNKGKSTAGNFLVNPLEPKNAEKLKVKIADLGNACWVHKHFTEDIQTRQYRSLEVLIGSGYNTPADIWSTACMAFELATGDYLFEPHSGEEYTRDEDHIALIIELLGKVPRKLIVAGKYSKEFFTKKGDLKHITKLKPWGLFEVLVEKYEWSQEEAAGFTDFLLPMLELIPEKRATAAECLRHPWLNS
For assay [13] the target is unchanged. The conditions noted are these: at 1 µM.
Assay [14] addresses Phosphatidylinositol 4,5-bisphosphate 3-kinase catalytic subunit alpha isoform (Homo sapiens) (UniProt P42336). The conditions noted are these: at 0.1 µM.
Assay [15] has the same target. To be noted: at 1 µM.
The target of assay [16] is T3, Phosphatidylinositol 4,5-bisphosphate 3-kinase catalytic subunit delta isoform (Homo sapiens) (UniProt O00329).
T3 sequence (whole entry): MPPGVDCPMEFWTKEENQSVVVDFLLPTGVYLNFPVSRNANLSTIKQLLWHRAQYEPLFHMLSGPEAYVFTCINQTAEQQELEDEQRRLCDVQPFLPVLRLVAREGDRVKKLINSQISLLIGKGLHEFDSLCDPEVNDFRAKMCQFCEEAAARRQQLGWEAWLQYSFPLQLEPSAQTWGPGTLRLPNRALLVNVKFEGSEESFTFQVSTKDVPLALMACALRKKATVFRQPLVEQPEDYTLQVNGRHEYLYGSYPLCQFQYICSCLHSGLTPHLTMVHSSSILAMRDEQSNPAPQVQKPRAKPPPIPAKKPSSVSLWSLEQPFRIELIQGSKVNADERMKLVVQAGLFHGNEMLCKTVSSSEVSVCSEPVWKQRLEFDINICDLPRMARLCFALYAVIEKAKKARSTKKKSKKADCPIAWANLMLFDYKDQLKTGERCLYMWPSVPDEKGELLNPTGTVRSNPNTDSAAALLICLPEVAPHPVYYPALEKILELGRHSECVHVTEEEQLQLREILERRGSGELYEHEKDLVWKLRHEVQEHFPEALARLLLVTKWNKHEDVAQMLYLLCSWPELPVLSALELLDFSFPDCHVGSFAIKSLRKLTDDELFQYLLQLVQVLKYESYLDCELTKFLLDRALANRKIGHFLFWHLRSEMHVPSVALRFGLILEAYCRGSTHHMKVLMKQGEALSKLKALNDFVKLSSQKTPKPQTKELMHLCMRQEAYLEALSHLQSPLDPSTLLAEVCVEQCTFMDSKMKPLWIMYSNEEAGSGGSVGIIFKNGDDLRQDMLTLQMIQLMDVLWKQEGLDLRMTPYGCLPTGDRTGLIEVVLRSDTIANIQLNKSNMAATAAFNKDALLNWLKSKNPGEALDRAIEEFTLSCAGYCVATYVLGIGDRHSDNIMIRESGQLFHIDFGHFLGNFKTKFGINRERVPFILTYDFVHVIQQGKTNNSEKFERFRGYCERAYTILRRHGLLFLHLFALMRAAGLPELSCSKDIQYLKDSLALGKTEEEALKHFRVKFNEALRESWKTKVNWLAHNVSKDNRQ
The conditions noted are these: at 0.1 µM.

The target of assay [17] is T3, Phosphatidylinositol 4,5-bisphosphate 3-kinase catalytic subunit delta isoform (Homo sapiens). To be noted: at 1 µM.
The target of assay [18] is Phosphatidylinositol 4-kinase beta (Homo sapiens) (UniProt Q9UBF8). The conditions noted are these: at 0.1 µM.
Sequence of Phosphatidylinositol 4-kinase beta (Homo sapiens) (Q9UBF8 2-816 limits assumed): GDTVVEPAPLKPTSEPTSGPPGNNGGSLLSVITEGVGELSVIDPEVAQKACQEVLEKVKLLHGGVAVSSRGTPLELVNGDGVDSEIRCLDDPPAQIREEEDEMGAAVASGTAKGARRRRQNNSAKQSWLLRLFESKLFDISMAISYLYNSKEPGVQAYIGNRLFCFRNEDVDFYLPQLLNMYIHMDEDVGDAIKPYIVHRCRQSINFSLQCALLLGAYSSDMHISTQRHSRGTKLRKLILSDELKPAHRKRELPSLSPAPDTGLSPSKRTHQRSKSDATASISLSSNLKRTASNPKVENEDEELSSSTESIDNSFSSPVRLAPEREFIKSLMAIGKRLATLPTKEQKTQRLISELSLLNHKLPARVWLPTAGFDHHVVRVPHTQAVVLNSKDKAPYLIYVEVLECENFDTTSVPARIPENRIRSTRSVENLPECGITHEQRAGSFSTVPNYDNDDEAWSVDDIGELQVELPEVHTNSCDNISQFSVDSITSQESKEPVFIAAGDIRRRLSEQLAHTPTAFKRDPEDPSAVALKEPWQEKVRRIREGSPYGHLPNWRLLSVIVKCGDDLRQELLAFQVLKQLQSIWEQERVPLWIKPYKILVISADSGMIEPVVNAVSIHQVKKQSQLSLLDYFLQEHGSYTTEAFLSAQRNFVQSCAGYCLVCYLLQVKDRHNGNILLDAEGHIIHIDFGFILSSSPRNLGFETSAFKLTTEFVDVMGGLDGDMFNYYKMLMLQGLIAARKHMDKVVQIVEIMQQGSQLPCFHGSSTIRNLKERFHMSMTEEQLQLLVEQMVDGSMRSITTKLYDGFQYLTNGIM
For assay [19] the target is unchanged. The conditions noted are these: at 1 µM.
Assay [20] deals with Sphingosine kinase 1 (Homo sapiens) (UniProt Q9NYA1). To be noted: at 0.1 µM.
Sequence of Sphingosine kinase 1 (Homo sapiens) (Q9NYA1 whole entry): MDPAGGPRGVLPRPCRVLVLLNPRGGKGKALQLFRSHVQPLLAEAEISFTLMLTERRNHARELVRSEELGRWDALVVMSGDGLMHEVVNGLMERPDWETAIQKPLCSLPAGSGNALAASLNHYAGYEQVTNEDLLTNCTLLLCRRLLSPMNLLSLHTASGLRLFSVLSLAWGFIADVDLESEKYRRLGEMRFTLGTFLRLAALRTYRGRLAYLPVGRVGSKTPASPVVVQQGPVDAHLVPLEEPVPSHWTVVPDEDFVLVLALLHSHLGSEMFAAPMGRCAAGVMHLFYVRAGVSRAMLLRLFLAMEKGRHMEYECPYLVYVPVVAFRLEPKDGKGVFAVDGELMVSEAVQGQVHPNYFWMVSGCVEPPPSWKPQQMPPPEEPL

Sequence of SRSF protein kinase 3 (Homo sapiens) (Q9UPE1 whole entry): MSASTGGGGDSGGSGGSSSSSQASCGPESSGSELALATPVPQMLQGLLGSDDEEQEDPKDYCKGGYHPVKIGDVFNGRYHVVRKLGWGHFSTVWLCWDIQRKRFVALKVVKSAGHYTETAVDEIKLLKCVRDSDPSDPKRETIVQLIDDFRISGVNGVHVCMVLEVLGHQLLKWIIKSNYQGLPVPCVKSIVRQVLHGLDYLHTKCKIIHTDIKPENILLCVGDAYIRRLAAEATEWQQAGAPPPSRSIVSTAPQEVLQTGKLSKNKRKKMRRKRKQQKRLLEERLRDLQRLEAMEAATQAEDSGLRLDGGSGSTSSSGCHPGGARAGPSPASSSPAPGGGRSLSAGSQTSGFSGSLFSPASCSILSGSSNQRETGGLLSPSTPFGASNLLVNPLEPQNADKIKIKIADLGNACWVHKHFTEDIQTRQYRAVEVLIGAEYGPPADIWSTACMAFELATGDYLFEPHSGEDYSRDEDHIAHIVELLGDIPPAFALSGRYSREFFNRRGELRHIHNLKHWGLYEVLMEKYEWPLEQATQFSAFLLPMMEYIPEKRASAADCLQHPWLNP
Sequence of Phosphatidylinositol 4,5-bisphosphate 3-kinase catalytic subunit alpha isoform (Homo sapiens) (P42336 whole entry, canonical isoform): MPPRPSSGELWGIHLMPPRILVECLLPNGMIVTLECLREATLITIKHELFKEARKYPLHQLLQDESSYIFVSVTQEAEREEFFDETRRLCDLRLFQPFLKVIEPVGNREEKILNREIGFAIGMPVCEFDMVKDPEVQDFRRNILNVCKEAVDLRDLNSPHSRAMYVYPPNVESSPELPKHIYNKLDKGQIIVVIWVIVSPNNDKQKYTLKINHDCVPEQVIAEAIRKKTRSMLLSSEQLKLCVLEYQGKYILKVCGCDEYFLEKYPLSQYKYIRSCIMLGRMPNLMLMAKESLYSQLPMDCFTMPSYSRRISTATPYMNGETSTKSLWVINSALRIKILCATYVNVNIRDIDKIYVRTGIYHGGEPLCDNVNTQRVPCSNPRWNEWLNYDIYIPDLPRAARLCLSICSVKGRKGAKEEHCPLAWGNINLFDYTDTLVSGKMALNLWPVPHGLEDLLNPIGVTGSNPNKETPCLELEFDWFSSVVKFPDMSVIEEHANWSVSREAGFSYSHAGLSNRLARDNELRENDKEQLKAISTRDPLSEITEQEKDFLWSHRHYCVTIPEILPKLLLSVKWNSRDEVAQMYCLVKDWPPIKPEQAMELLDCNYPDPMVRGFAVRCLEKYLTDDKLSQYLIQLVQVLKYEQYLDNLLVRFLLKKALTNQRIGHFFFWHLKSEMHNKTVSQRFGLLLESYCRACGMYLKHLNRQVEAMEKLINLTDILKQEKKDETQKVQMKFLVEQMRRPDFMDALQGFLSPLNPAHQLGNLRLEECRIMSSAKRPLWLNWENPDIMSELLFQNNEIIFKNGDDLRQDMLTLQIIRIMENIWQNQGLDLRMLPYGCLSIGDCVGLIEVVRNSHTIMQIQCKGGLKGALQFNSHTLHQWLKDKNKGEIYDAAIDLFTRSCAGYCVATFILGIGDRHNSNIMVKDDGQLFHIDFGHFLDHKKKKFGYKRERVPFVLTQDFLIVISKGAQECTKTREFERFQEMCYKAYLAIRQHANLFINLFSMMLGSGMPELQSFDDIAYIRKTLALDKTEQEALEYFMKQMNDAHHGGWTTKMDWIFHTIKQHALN
Sequence of Mitogen-activated protein kinase 11 (Homo sapiens) (Q15759 whole entry): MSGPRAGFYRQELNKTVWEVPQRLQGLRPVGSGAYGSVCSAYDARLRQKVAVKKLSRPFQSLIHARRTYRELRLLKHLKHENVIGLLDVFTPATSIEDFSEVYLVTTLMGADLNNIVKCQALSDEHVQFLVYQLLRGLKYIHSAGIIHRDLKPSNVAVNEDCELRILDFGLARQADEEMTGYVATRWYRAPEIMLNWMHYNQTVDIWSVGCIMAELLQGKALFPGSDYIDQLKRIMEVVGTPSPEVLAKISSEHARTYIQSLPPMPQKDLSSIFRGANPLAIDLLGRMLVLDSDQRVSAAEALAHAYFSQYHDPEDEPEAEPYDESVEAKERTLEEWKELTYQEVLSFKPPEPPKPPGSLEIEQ
Sequence of Mitogen-activated protein kinase 3 (Homo sapiens) (P27361 whole entry): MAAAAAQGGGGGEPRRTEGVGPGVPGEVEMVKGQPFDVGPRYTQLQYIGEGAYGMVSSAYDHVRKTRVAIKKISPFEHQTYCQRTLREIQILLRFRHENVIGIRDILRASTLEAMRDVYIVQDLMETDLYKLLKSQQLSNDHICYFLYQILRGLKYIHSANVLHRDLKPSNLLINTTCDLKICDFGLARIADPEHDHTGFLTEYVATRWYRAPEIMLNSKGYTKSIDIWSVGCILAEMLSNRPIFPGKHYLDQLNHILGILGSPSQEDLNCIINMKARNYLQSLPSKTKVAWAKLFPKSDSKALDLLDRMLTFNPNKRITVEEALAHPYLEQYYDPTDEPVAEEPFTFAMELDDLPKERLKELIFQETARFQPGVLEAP

On to `CC1=C(C(=O)Nc2cc(Cl)c3[nH]ncc3c2)C(c2ccc(C(F)(F)F)cc2)CC(=O)N1` (stereo not given), for which the inhibition is 21.8% in assay [1]; -1.32% in assay [2]; -2.71% in [3]; -3.41% in assay [4]; 6.81% in assay [5]; 1.37% in assay [6]. For the same compound, the inhibition was 2.31% in assay [7]; 0.32% in assay [8]; 4.12% in assay [9]; 2.56% in assay [10]; 2.49% in assay [11]; -1.04% in assay [12]. The inhibition in [13] is -1.39%; in assay [14], 2.86%; in [15] it was 6.37%; in assay [16], 1.38%; in assay [17], 4.61%; in [18], 3.72%. In addition, the figures for the inhibition in [19] and in [20] were 1.77% and 6.22%, respectively.
Turning to `N#Cc1c(NC(=O)c2ccc(F)cc2)sc2c1CCCC2`, the inhibition in assay [1] was -0.36%; in [2], -1.54%; in [3] it was 0.88%; in assay [4] it was -0.55%; in assay [5] it was 3.42%; in [6] it was 1.36%. Further, the inhibition in assay [7] was -0.91%; in [8], -0.62%; in [9], 0.84%; in assay [10] it was 0.35%; in [11] it was 0.08%; in [12], -1.47%. Further, the inhibition in assay [13] is -1.93%; in assay [14] it was 1.06%; in assay [15], 0.48%; in [16] it was 1.32%; in [17], -1.48%; in [18] it was -4.06%. For the same compound, the inhibition in assay [19] was 1.29%; in [20], -0.62%.
On to `CCn1c(-c2nonc2N)nc2c(C#CC(C)(C)O)nc(OC[C@H](N)c3ccccc3)cc21`, for which the inhibition in assay [1] was 2.26%; in assay [2], 3.21%; in assay [3] it was -2.11%; in [4], 4.73%; in [5], 7.11%; in assay [6], 3.41%. The inhibition is 4.89% in assay [7]; 1.8% in [8]; 1.9% in [9]; 2.38% in [10]; 3.95% in assay [11]; -2.57% in assay [12]. In addition, the inhibition in assay [13] was -1.89%; in assay [14], 1.03%; in assay [15] it was 1.06%; in assay [16], 0.44%; in assay [17] it was 1.52%; in assay [18], -2.33%. Also, the inhibition in [19] was determined as 0.6%; in [20], 0.65%.
As for `CC(=O)NCc1cccc(C#Cc2cncnc2Nc2ccc(OCc3cccc(F)c3)c(Cl)c2)c1`, the inhibition was 2.72% in [1]; -1.32% in [2]; -1.8% in assay [3]; 1.05% in [4]; -0.7% in [5]; 1.26% in assay [6]. For the same compound, the inhibition in [7] is -0.84%; in assay [8] it was -3.33%; in [9] it was 0.78%; in assay [10], 0.11%; in assay [11], 1.37%; in assay [12] it was -0.72%. The inhibition in assay [13] was -2.28%; in assay [14], -1.17%; in assay [15], 0.49%; in assay [16], -1.34%; in assay [17], -0.33%; in assay [18], -4.32%. Besides, the inhibition in [19] was -2.4%; in [20] it was 2.94%.
Take `Fc1ccc(-c2nn3ccccc3c2-c2ccncc2)cc1`: the inhibition is 0.82% in [1]; -2.15% in assay [2]; 1.26% in assay [3]; 41.4% in [4]; 81.2% in [5]; 7.33% in [6]. Further, the inhibition is 38.7% in [7]; -0.3% in [8]; 0.46% in assay [9]; 1.66% in assay [10]; 1.62% in assay [11]; -2.12% in [12]. For the same compound, the inhibition in assay [13] was -2.82%; in assay [14], 0.14%; in assay [15], 1.14%; in [16] it was 0.32%; in assay [17] it was 2.31%; in assay [18], -1.2%. Also, the values for the inhibition in [19] and in assay [20] were 1.37% and -0.49%, respectively.
For the compound `CCCN(CCS(C)(=O)=O)Cc1ccc(-c2ccc3ncnc(Nc4ccc(OCc5cccc(F)c5)c(Cl)c4)c3c2)o1`, the inhibition in assay [1] was 2.62%; in [2], -1.91%; in assay [3], -0.61%; in assay [4] it was 10.4%; in assay [5] it was 4.25%; in [6], 0.78%. The inhibition was 0.65% in assay [7]; 4.35% in assay [8]; 2.64% in assay [9]; 0.9% in [10]; 1.28% in assay [11]; -1.14% in assay [12]. Besides, the inhibition in assay [13] is -0.67%; in assay [14] it was 0.82%; in assay [15] it was 4.19%; in assay [16], 0.06%; in [17] it was 6.07%; in assay [18] it was 1.73%. Further, the inhibition was found to be 0.08% in [19] and 7% in assay [20].
